The entries come from a sample that favours the strongest signals as a whole.
Assays:
Experiment in all cases: glycan array binding signal (z-score within array); higher = stronger binding
Conditions in all cases: glycan notation: IUPAC condensed, linker removed
[1] = target: Fuc(a1-2)Gal(b1-3)GlcNAc(b1-2)Man(a1-3)[Fuc(a1-2)Gal(b1-3)GlcNAc(b1-2)Man(a1-6)]Man(b1-4)GlcNAc(b1-4)GlcNAc
How it was run: (§1)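 Glycan array binding is given as a within-array Z-score, which can be read as non-binding when negative. The arrays, 3228 of them, came from the Consortium for Functional Glycomics database and were retained only where the protein sequence was available. Z-scores were averaged across arrays of the same protein sequence at different concentrations or buffers and across linkers.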

[2] = target: Fuc(a1-2)Gal(b1-4)GlcNAc(b1-3)GalNAc
How it was run: as §1

[3] = target: Fuc(a1-2)[Gal(a1-3)]Gal(b1-4)Glc
How it was run: as §1

[4] = target: Fuc(a1-2)[GalNAc(a1-4)]Gal(b1-4)GlcNAc
How it was run: as §1

[5] = target: Fuc(a1-3)[Gal(b1-4)]GlcNAc(b1-3)Gal(b1-3)[Fuc(a1-4)]GlcNAc
How it was run: as §1

[6] = target: Fuc(a1-3)[Gal3S(b1-4)]Glc
How it was run: as §1

[7] = target: Fuc(a1-3)[GalNAc(b1-4)]GlcNAc6S
How it was run: as §1

[8] = target: Gal(a1-3)GalNAc
How it was run: as §1

[9] = target: Gal(a1-6)Glc
How it was run: as §1

[10] = target: Gal(b1-3)GalNAc
How it was run: as §1

[11] = target: Gal(b1-3)GlcNAc(a1-3)Gal(b1-4)GlcNAc
How it was run: as §1

[12] = target: Gal(b1-3)GlcNAc(b1-3)Gal(b1-4)GlcNAc(b1-2)Man(a1-3)[Gal(b1-3)GlcNAc(b1-3)Gal(b1-4)GlcNAc(b1-2)Man(a1-6)]Man(b1-4)GlcNAc(b1-4)GlcNAc
How it was run: as §1

[13] = target: Gal(b1-3)GlcNAc(b1-3)Gal(b1-4)GlcNAc(b1-6)[Gal(b1-3)GlcNAc(b1-3)]Gal(b1-4)Glc
How it was run: as §1

[14] = target: Gal(b1-3)[Fuc(a1-4)]GlcNAc(b1-3)Gal(b1-4)[Fuc(a1-3)]GlcNAc
How it was run: as §1

[15] = target: Gal(b1-4)Gal
How it was run: as §1

[16] = target: Gal(b1-4)GlcNAc(b1-2)Man(a1-3)[Man(a1-6)]Man(b1-4)GlcNAc(b1-4)GlcNAc
How it was run: as §1

[17] = target: Gal(b1-4)GlcNAc(b1-3)Gal(b1-4)GlcNAc(b1-3)Gal(b1-4)GlcNAc(b1-2)Man(a1-3)[Gal(b1-4)GlcNAc(b1-3)Gal(b1-4)GlcNAc(b1-3)Gal(b1-4)GlcNAc(b1-2)Man(a1-6)]Man(b1-4)GlcNAc(b1-4)GlcNAc
How it was run: as §1

[18] = target: Gal(b1-4)GlcNAc(b1-3)Gal(b1-4)GlcNAc(b1-3)Gal(b1-4)GlcNAc(b1-3)Gal(b1-4)GlcNAc(b1-3)Gal(b1-4)GlcNAc(b1-2)Man(a1-3)[Gal(b1-4)GlcNAc(b1-3)Gal(b1-4)GlcNAc(b1-3)Gal(b1-4)GlcNAc(b1-3)Gal(b1-4)GlcNAc(b1-3)Gal(b1-4)GlcNAc(b1-2)Man(a1-6)]Man(b1-4)GlcNAc(b1-4)GlcNAc
How it was run: as §1

[19] = target: Gal(b1-4)GlcNAc(b1-3)Gal(b1-4)GlcNAc(b1-3)Gal(b1-4)GlcNAc(b1-3)Gal(b1-4)GlcNAc(b1-3)Gal(b1-4)GlcNAc(b1-2)Man(a1-3)[Gal(b1-4)GlcNAc(b1-3)Gal(b1-4)GlcNAc(b1-3)Gal(b1-4)GlcNAc(b1-3)Gal(b1-4)GlcNAc(b1-3)Gal(b1-4)GlcNAc(b1-2)Man(a1-6)]Man(b1-4)GlcNAc(b1-4)[Fuc(a1-6)]GlcNAc
How it was run: as §1

[20] = target: Gal(b1-4)GlcNAc(b1-3)Gal(b1-4)GlcNAc(b1-3)Gal(b1-4)GlcNAc(b1-3)Gal(b1-4)GlcNAc(b1-3)Gal(b1-4)GlcNAc(b1-2)[Gal(b1-4)GlcNAc(b1-3)Gal(b1-4)GlcNAc(b1-3)Gal(b1-4)GlcNAc(b1-3)Gal(b1-4)GlcNAc(b1-3)Gal(b1-4)GlcNAc(b1-6)]Man(a1-6)[Gal(b1-4)GlcNAc(b1-3)Gal(b1-4)GlcNAc(b1-3)Gal(b1-4)GlcNAc(b1-3)Gal(b1-4)GlcNAc(b1-3)Gal(b1-4)GlcNAc(b1-2)Man(a1-3)]Man(b1-4)GlcNAc(b1-4)[Fuc(a1-6)]GlcNAc
How it was run: as §1

[21] = target: Gal(b1-4)GlcNAc(b1-6)Gal(b1-4)GlcNAc
How it was run: as §1

[22] = target: Gal3S(b1-4)GlcNAc
How it was run: as §1

[23] = target: Gal6S(b1-3)GlcNAc
How it was run: as §1

[24] = target: GalNAc(b1-4)GlcNAc
How it was run: as §1

[25] = target: GlcNAc(b1-2)[GlcNAc(b1-6)]Man(a1-6)[GlcNAc(b1-4)][GlcNAc(b1-2)Man(a1-3)]Man(b1-4)GlcNAc(b1-4)GlcNAc
How it was run: as §1

[26] = target: GlcNAc(b1-3)Gal(b1-4)GlcNAc(b1-3)Gal(b1-4)GlcNAc(b1-3)Gal(b1-4)GlcNAc(b1-3)Gal(b1-4)GlcNAc(b1-2)Man(a1-3)[GlcNAc(b1-3)Gal(b1-4)GlcNAc(b1-3)Gal(b1-4)GlcNAc(b1-3)Gal(b1-4)GlcNAc(b1-3)Gal(b1-4)GlcNAc(b1-2)Man(a1-6)]Man(b1-4)GlcNAc(b1-4)[Fuc(a1-6)]GlcNAc
How it was run: as §1

[27] = target: GlcNAc(b1-4)GlcNAc
How it was run: as §1

[28] = target: Kdn(a2-3)Gal(b1-4)Glc
How it was run: as §1

[29] = target: Kdn(a2-3)Gal(b1-4)GlcNAc
How it was run: as §1

[30] = target: Man(a1-2)Man(a1-3)Man
How it was run: as §1

[31] = target: Man(a1-2)Man(a1-3)[Man(a1-2)Man(a1-6)]Man(a1-6)[Man(a1-2)Man(a1-2)Man(a1-3)]Man
How it was run: as §1

[32] = target: Neu5Ac(a2-3)Gal(b1-3)GalNAc(b1-3)Gal(a1-4)Gal(b1-4)Glc
How it was run: as §1

[33] = target: Neu5Ac(a2-3)Gal(b1-3)GlcNAc(b1-6)GalNAc
How it was run: as §1

[34] = target: Neu5Ac(a2-3)Gal(b1-3)[Fuc(a1-4)]GlcNAc(b1-3)Gal(b1-3)[Fuc(a1-4)]GlcNAc
How it was run: as §1

[35] = target: Neu5Ac(a2-3)Gal(b1-4)GlcNAc(b1-2)Man(a1-3)[Neu5Ac(a2-6)Gal(b1-4)GlcNAc(b1-2)Man(a1-6)]Man(b1-4)GlcNAc(b1-4)GlcNAc
How it was run: as §1

[36] = target: Neu5Ac(a2-3)Gal(b1-4)GlcNAc(b1-2)[Neu5Ac(a2-3)Gal(b1-4)GlcNAc(b1-4)]Man(a1-3)[GlcNAc(b1-4)][Neu5Ac(a2-3)Gal(b1-4)GlcNAc(b1-2)[Neu5Ac(a2-3)Gal(b1-4)GlcNAc(b1-6)]Man(a1-6)]Man(b1-4)GlcNAc(b1-4)GlcNAc
How it was run: as §1

[37] = target: Neu5Ac(a2-3)Gal(b1-4)GlcNAc(b1-3)Gal(b1-4)GlcNAc(b1-3)[Neu5Ac(a2-3)Gal(b1-4)GlcNAc(b1-3)Gal(b1-4)GlcNAc(b1-6)]GalNAc
How it was run: as §1

[38] = target: Neu5Ac(a2-3)Gal(b1-4)[Fuc(a1-3)]GlcNAc(b1-2)Man
How it was run: as §1

[39] = target: Neu5Ac(a2-3)[GalNAc(b1-4)]Gal(b1-4)GlcNAc
How it was run: as §1

[40] = target: Neu5Ac(a2-6)Gal(b1-4)GlcNAc(b1-3)Gal(b1-4)[Fuc(a1-3)]GlcNAc(b1-3)Gal(b1-4)[Fuc(a1-3)]GlcNAc
How it was run: as §1

[41] = target: Neu5Ac(a2-8)Neu5Ac(a2-8)Neu5Ac
How it was run: as §1

[42] = target: Neu5Gc(a2-3)Gal(b1-4)Glc
How it was run: as §1

[43] = target: Neu5Gc(a2-3)Gal(b1-4)[Fuc(a1-3)]GlcNAc
How it was run: as §1

[44] = target: Neu5Gc(a2-8)Neu5Gc(a2-6)Gal(b1-4)GlcNAc
How it was run: as §1

B1: Als3-2 (Candida albicans) (protein)
chain: KTITGVFNSFNSLTWSNAATYNYKGPGTPTWNAVLGWSLDGTSASPGDTFTLNMPCVFKFTTSQTSVDLTAHGVKYATCQFQAGEEFMTFSTLTCTVSNTLTPSIKALGTVTLPLAFNVGGTGSSVDLEDSKCFTAGTNTVTFNDGGKKISINVDFERSNVDPKGYLTD
glycan array binding signal (z-score) [1]: 7.12 | glycan array binding signal (z-score) [2]: 9.17 | glycan array binding signal (z-score) [3]: -0.338 | glycan array binding signal (z-score) [4]: -0.444 | glycan array binding signal (z-score) [5]: 3.23 | glycan array binding signal (z-score) [6]: -0.64 | glycan array binding signal (z-score) [7]: 0.076 | glycan array binding signal (z-score) [8]: -0.308 | glycan array binding signal (z-score) [9]: -0.625 | glycan array binding signal (z-score) [10]: -0.398 | glycan array binding signal (z-score) [11]: -0.203 | glycan array binding signal (z-score) [12]: 2.3 | glycan array binding signal (z-score) [13]: -0.603 | glycan array binding signal (z-score) [14]: -0.461 | glycan array binding signal (z-score) [15]: -0.552 | glycan array binding signal (z-score) [16]: 0.449 | glycan array binding signal (z-score) [17]: 3.26 | glycan array binding signal (z-score) [18]: 5.24 | glycan array binding signal (z-score) [19]: 3.26 | glycan array binding signal (z-score) [20]: 3.16 | glycan array binding signal (z-score) [21]: 1.11 | glycan array binding signal (z-score) [22]: 0.36 | glycan array binding signal (z-score) [23]: 3.68 | glycan array binding signal (z-score) [24]: 0.934 | glycan array binding signal (z-score) [25]: -0.7 | glycan array binding signal (z-score) [26]: 3.13 | glycan array binding signal (z-score) [27]: 0.531 | glycan array binding signal (z-score) [28]: -0.075 | glycan array binding signal (z-score) [29]: -0.528 | glycan array binding signal (z-score) [30]: -0.511 | glycan array binding signal (z-score) [31]: -0.73 | glycan array binding signal (z-score) [32]: -0.583 | glycan array binding signal (z-score) [33]: 1.45 | glycan array binding signal (z-score) [34]: -0.524 | glycan array binding signal (z-score) [35]: -0.401 | glycan array binding signal (z-score) [36]: 3.2 | glycan array binding signal (z-score) [37]: 6.15 | glycan array binding signal (z-score) [38]: 0.73 | glycan array binding signal (z-score) [39]: -0.449 | glycan array binding signal (z-score) [40]: -0.584 | glycan array binding signal (z-score) [41]: -0.398 | glycan array binding signal (z-score) [42]: 0.047 | glycan array binding signal (z-score) [43]: -0.059 | glycan array binding signal (z-score) [44]: -0.628

From the supplement of paper PMC8728848
